An excerpt weighted towards active compounds, which were near 0.99% of everything screened.
TRPV1 agonist: activates the human vanilloid receptor TRPV1. Q8NER1. TRPV1-expressing cells, Fluo-8 calcium influx, agonist mode. activation, % at 8.33 µM. 0.19% of 320,000 active; in the data active = activation above about 80%; inconclusive = between about 30% and that limit
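TRPV1-expressing cells were cultured overnight at 35.5C and loaded with Fluo-8 calcium dye for 40 to 90 min at room temperature. After a 10 s baseline, compound was added and calcium influx was read kinetically for 3 min (ex 480/em 520 nm).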
TRPML1 agonist: agonists of human TRPML1 channel. Q9GZU1. TRPML1-expressing cells, Ca2+ dye fluorescence, FDSS. activation, % (concentration not given with the values). 0.12% of 410,000 active. AID 624414; in the data active = activation above about 50%; inconclusive = mostly about 30% to 49%
Target sequence (Q9GZU1 whole entry, looked up): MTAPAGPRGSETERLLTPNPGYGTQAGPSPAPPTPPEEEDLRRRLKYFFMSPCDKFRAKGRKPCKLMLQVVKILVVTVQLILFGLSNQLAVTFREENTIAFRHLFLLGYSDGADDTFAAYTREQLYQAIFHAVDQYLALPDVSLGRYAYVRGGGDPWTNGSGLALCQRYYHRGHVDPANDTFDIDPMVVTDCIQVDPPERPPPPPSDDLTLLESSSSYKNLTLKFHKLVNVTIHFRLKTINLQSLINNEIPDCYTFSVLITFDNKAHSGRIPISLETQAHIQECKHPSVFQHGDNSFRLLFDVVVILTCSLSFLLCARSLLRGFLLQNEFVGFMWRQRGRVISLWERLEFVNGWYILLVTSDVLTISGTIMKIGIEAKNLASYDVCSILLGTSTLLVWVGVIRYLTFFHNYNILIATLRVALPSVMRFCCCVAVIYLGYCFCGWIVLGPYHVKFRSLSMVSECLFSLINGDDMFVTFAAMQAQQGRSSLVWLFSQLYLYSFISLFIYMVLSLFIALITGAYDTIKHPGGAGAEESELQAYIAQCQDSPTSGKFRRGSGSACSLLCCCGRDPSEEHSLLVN
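Agonist activity was taken from a 110 s kinetic Ca2+ dye read on the FDSS after pinning compounds onto TRPML1-DL cells. The cells were seeded at 1,500/well with Tet inducer, incubated about 16 h, then dye-loaded at room temperature.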
TRHR enhancer-1: TRH receptor (human) allosteric enhancement. P34981. TRHR cells, fluo-8 calcium fluorescence, EC20 TRH enhancement. enhancement, % at 2 µM. 0.66% of 360,000 active; in the data active = enhancement above about 30%
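Enhancer read-out: after compound pinning and an initial kinetic agonist-mode read, an EC20 of TRH (10 nM final) was injected and fluo-8 calcium signal (Ex 480/Em 530) followed at 1 s/cycle for 100 cycles in TRHR-expressing cells.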
TRHR agonist-1: agonists of human TRH receptor; P34981; TRHR cells, calcium flux fluo-8, FDSS agonist mode; activation, % at 2 µM; 0.18% of 360,000 active; AID 493084; in the data active = activation above about 30%
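Agonist-mode FDSS calcium read (Ex 480/Em 530, 1 s cycles) in 1536-well TRHR cells with fluo-8 dye, after 10-cycle baseline and 23 nL compound addition; TRH at EC20 (10 nM final) added afterwards for the enhancer phase.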
TRPML1 inh: human mucolipin-1 channel inhibition | TRPML1-inducible cells, Ca2+ dye fluorescence, FDSS; active compounds read low; inhibition of EC80 agonist-evoked calcium signal | activity change, negative = inhibition, % (concentration not given with the values) | 0.02% of 390,000 active | AID 624415; in the data active = activity change below about -50%; inconclusive = between about -30% and that limit;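 note: stimulus is agonist 54-4 at its EC80 concentration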
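Calcium fluorescence in TRPML1-DL cells induced overnight with Tet: a 110 s read after compound pin addition, then a 110 s antagonist read after challenge with 54-4 at 4 uM final (EC80).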
TRPV1 PAM: enhances activation of the human vanilloid receptor TRPV1; 0.02% of 320,000 active; TRPV1-expressing cells, Fluo-8 calcium influx, capsaicin EC20 potentiation; Q8NER1; AID 540277; potentiation, % at 8.33 µM; in the data active = potentiation above about 80%; inconclusive = between about 30% and that limit
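Fluo-8 calcium influx in TRPV1-expressing cells, kinetic read (ex 480/em 520 nm). Compound added and read 3 min for agonist activity, followed by capsaicin at EC20 final and 2 min further read for enhancement.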
TRHR enhancer-2: confirmation of human TRH receptor allosteric enhancers | shares compounds with TRHR enhancer-1 | TRH receptor cell assay, enhancer confirmation qHTS | activity change, negative = inhibition, % at 46.1 µM | 970 tested, under 10 active | AID 493076;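 note: compound effect scored on response to added TRH at EC20 of 10 nM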
TRHR agonist-2: human TRH receptor agonism confirmation. shares compounds with TRHR enhancer-1. TRHR-expressing cells, agonist activation read-out. Potency, µM (titrated, usually from 46.1 µM), hits mostly activators. 8% of 970 active. AID 493078; note: nearly all actives have a fitted effect of over 75% in size
Numbers stand for hits; 0 = inactive; ? = inconclusive; - = no result given. Unless noted, calls come from the whole dose curve; as a rule, active = well fitted curve in the direction sought with a large enough effect; inconclusive = small, poorly fitted or top-dose-only effect, or another doubt; inactive = no such curve, though single readings can be large; an effect the other way counts as inactive or inconclusive.

SMILES	TRPV1 agonist	TRPML1 agonist	TRHR enhancer-1	TRHR agonist-1	TRPML1 inh	TRPV1 PAM	TRHR enhancer-2	TRHR agonist-2
CCOc1ccccc1N1CC(C(=O)Nc2cccc(S(=O)(=O)N3CCCCC3)c2)CC1=O (configuration not stated)	0	0	74	0	0	0	0	0
O=C(Nc1cccnc1)c1ccc(-c2ccccc2)cc1	87	0	0	0	0	0	-	-
CC(C)[C@H](NC(=O)c1c(F)cccc1F)C(=O)OCC(=O)NC(=O)NC1CCCC1	0	0	55	0	0	0	0	0
Fc1ccc(NC(=S)NCc2cccnc2)cc1	0	0	0	0	0	0	-	-
Cc1cccc(N2CCN(C(=O)CCn3c(=O)[nH]c4ccsc4c3=O)CC2C)c1 (configuration not stated)	0	0	31.7	0	0	0	-	-
CCCCCC1CC(=O)N(Cc2ccccc2)C(=O)N1 (configuration not stated)	0	0	69	0	0	0	0	0
CCCC(=O)Nc1ccc2c(c1)C(=O)NC2=O	0	0	0	0	0	0	-	-
Cn1cnc(S(=O)(=O)N2CCCC(C(=O)NCc3ccccc3Cl)C2)c1 (configuration not stated)	-	0	0	0	0	-	-	-
COC(=O)/C=C/c1ccc2c(c1)S(=O)(=O)N(C1CCCC1)[C@H]2CC(=O)OC	-	0	-	-	-	-	-	-
Cc1cc(C)c2nc(/N=C(\N)NC(=O)c3ccccc3)nc(C)c2c1	0	0	0	0	0	0	-	-
CC(C)NS(=O)(=O)c1ccc2[nH]c3nc(SCC(=O)Nc4ccc(F)c(F)c4)nnc3c2c1	-	0	-	-	-	-	-	-
CCc1ccc(CN(C)CC(O)COc2cccc3ccccc23)cc1 (configuration not stated)	0	0	42	0	0	0	?	0
Nc1ncnc2c1ncn2COC(CO)CO	-	0	-	-	-	-	-	-
O=C(CSc1ncc(-c2ccccc2)nn1)NCc1ccco1	0	0	0	0	0	0	-	-
Cc1c(-n2cc(C(=O)c3cc(F)ccc3O)cc(C#N)c2=O)c(=O)n(-c2ccccc2)n1C	0	0	0	0	0	0	-	-
O=C(COC(=O)C12CC3CC(CC(C3)C1)C2)Nc1ccc2[nH]c(=O)[nH]c2c1	92.5	0	0	0	0	0	-	-
Cc1ccc(-c2csc3ncnc(N4CCN(Cc5ccccc5)CC4)c23)cc1	0	-	54	0	-	0	0	0
COc1cc(F)cc(F)c1[S+](=O)([O-])N1CCN([S+](=O)([O-])c2ccc3c(c2)OCCO3)CC1	-	-	0	0	-	-	-	-
Cc1ccc(C)c(NC(=O)C2CCCN(S(=O)(=O)c3c(C)nn(C)c3C)C2)c1 (configuration not stated)	0	0	0	30	0	0	0	0
Cc1ccc(C(=O)COC(=O)c2cc(=O)[nH]c3ccccc23)cc1	0	0	47	0	0	0	0	0
N#Cc1c(N)n(CCNC(=O)c2cccs2)c2nc3ccccc3nc12	0	0	0	0	0	0	-	-
NC(=O)CN1C(=O)NC(c2ccccc2)(c2ccccc2)C1=O	0	0	0	0	0	0	-	-
COc1ccc(Cn2nnnc2C(c2ccccc2)N2CCN(C3CCCC3)CC2)cc1 (configuration not stated)	0	0	48	0	0	0	0	0
CCCCN(CCCC)S(=O)(=O)c1ccc(C(=O)Nc2sc3c(c2C(N)=O)CCN(CC)C3)cc1	-	0	0	0	0	-	-	-
COc1cc(Cl)c(C)cc1NC(=O)Cc1ccc(OC)c(OC)c1	89	0	0	0	0	0	-	-
SMILES	TRPV1 agonist	TRPML1 agonist	TRHR enhancer-1	TRHR agonist-1	TRPML1 inh	TRPV1 PAM	TRHR enhancer-2	TRHR agonist-2
O=C(COc1cccnc1[N+](=O)[O-])N1CCc2ccccc21	0	0	30.6	0	0	0	-	-
O=C(CSc1n[nH]c(-c2ccc(F)cc2)n1)NCCc1ccccc1	-	0	0	0	0	-	-	-
CCCC(=O)N1CCN(Cc2ccc3c(c2)OCO3)CC1	0	0	0	0	0	0	-	-
CCN(C(=O)CSc1nc2ccccc2n1CC(=O)Nc1ccc(F)cc1F)c1ccccc1	-	0	0	0	0	-	-	-
Oc1ccc(C(c2nnnn2C2CCCC2)N2CCc3ccccc3C2)cc1 (configuration not stated)	0	0	0	45	0	0	0	0
COc1ccccc1OCC(=O)OCC(=O)Nc1sccc1C(N)=O	0	0	0	34	0	0	0	?
Cc1cc2c(s1)c1cnn(Cc3ccc(Cl)c(F)c3)c(=O)c1n2C	-	-	0	0	-	-	-	-
CCCCc1cc(=O)oc2cc(OCC(=O)N(CC)CC)c(Cl)cc12	0	0	65.6	0	0	0	0	0
Cc1ccc(COc2ccc3c(c2)OCO3)cc1	0	0	0	0	0	0	-	-
CC1CCN(Cc2c(C(=O)N/N=C/c3ccc(C(C)C)cc3)nnn2-c2nonc2N)CC1	0	0	52	0	0	0	0	0
COc1ccc2c(c1)cc1c(=O)n(CC(=O)NCCc3ccccc3)nc(C)n12	-	0	0	0	0	-	-	-
COc1ccc(-c2nc(SCC(=O)NC3CCCC3)c(-c3ccccc3)[nH]2)cc1OC	-	0	0	0	0	-	-	-
O=c1[nH]c2ccccc2nc1/C=C(\O)c1cccs1	?	79	0	115	0	0	-	-
COc1ccccc1C1(O)CCN(C(=O)c2cccs2)CC1	0	0	46.3	0	0	0	0	0
COC(=O)CCCNC(=O)OCc1ccc([N+](=O)[O-])cc1	0	0	67	0	0	0	0	0
Cc1ccc(-c2c(C(=O)N/N=C/c3ccoc3)nnn2-c2nonc2N)cc1	87.5	0	0	0	0	0	-	-
O=C(NCC(c1ccco1)S(=O)(=O)c1cccs1)c1ccc(C(F)(F)F)cc1 (configuration not stated)	-	0	0	0	0	-	-	-
Cc1[nH]nc2c1C(c1c[nH]c3ccccc13)C(C#N)=C(N)O2 (configuration not stated)	0	0	51.4	0	0	0	0	0
O=C(N/N=C/c1c(O)n(-c2ccc(Cl)cn2)c(=O)c2ccccc12)c1ccncc1	0	0	0	38.2	0	0	0	20.6µM
COc1cc(C(c2nnnn2C2CCCC2)N2CCc3ccccc3C2)ccc1O (configuration not stated)	0	0	0	0	0	0	-	-
CCc1ccc2oc(C(=O)Nc3cc(C)ccc3C)cc(=O)c2c1	-	0	0	0	0	-	-	-

Assay outcomes as filed in PubChem.
